For 40 sequences, PBM binding z-score results are on record in the supplement of paper PMC6555819.

This experiment relates to VDR:RXRa (NR concentration 270 nM, RXRa partner concentration 90 nM). Briefly: PBM binding z-score (relative to random genomic background probes); higher = stronger binding; sequences stand for … in GC…GCGATTGACAGCGTAGAATGAAGG
How it is done:
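Protein-binding microarray (Agilent 4x180K custom design, double-stranded 60-nt probes: 5' GC cap, 34-nt variable region, 24-nt constant primer region; full probe sequence given). Purified or IVT nuclear receptor:RXRα heterodimers (3:1 NR:RXRα, mostly 270:90 nM) or homodimers were incubated for 1 h in PBS with 2% milk and no ligand, then detected with Alexa488 antibodies. Fluorescence from o1-orientation probes (~5 replicates averaged) was converted to z-scores against 500 random hg19 background probes. Variable regions are seed direct-repeat (DR0–DR5) sites, all their single-nucleotide variants and half-site ablations.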
Regarding GGAACGAGGGCAAGTTGCTAGCAGAGTTTGATGG, the PBM binding z-score amounted to 0.604. GCTAGTTGGTCAGTATAAGGTCACACACCGGTCG came in with a PBM binding z-score of 3.24. TATACATGGTCAAAGGCCAGAGTACGAATGTCGA gave a PBM binding z-score of 0.445.

The sequence CGTCCAAGGCCAAGGTCAGTGAAAGAGACTCGAA registered a PBM binding z-score of 1.15. As to ATACCAAGGTGATCGTGAGGTCGTCGATACTAAC, the PBM binding z-score was determined as 2.72.

As for CCTGTTAGGTCATGGTCAGCTAATCTACAGTATG, the PBM binding z-score is 2.02. TCATATAGGTAAATGCTAGGTGGAAGTCCGATCT gave a PBM binding z-score of 0.687. TGTCAAAGTTCAAATGTAACGTAAGTATCCACAC displayed a PBM binding z-score of 4.57. The sequence CAAACTACGTCACGAAAGGTCAAAGTCGAATGAC returned a PBM binding z-score of 4.91. In the case of GCTGCTAGGTCAGCTGATGGTCAGCTAAAGCTCG, the PBM binding z-score was -0.126. TTACCAAGGAGAAGGTCGTTGATCCCTCTGTAGA yielded a PBM binding z-score of 0.838.

Take GCTATTAGCTGAAAGGGCAACCGAATGATTCTCG: the PBM binding z-score is -0.0457.

The sequence TTACCAAGGTGAAGGTGGTTGATCCCTCTGTAGA came in with a PBM binding z-score of 0.0919.

CCAGATAGGTGAGAAGGTAACTCAGCCTCGATTA registered a PBM binding z-score of 0.254. Turning to ATACCAAGGTGATCGTGAGGTCCTTGATACTAAC, the PBM binding z-score worked out at 0.32. The sequence CGGACGAGGGCATGAGTTGATAGCAAATGCCGAT yielded a PBM binding z-score of 1.21. Then ATCGAAAGGTCGAAGGGGAGTATACCCACCCGAA, with 2.67. TCGATTAGGTTACCAATGGGGCATTCAGCTTTCT displayed a PBM binding z-score of 0.441. Under CAGCCTAAGTCAGGGCCAGTATAGGAGGAACGTT stands -0.626. Under CCTACTGAGCCAAGGTCATTGATCAGTCAAAGCA stands 3.63; under CCGACTGGGGCAAAGGTTTCCATACTCAGTACGA, -0.277.

On to CCTAGTTGGTCAGGAGGTCACGCACCGGATATGA, for which the PBM binding z-score turned out to be 4.58.

Turning to GCTTGCAGATCAAGGTTAAGAAAGACTAAGCTAA, the PBM binding z-score is -0.0251.

For the sequence GATACAGGGTCAGCTAGATGCCAGAGTATGGAAA, the PBM binding z-score was 2.58. ATCTCCAGGTAACCAAGTTCAGTGAATGCCGAAC showed a PBM binding z-score of 4.4. Regarding CGTCCTAGGTCAGCAGGTCAGTGAAAGCGACGTG, the PBM binding z-score came out at 2.07. For ACTAACAGGCCAAGTTTGGGTCACTCAAACAAAG, the PBM binding z-score turned out to be 0.973. Consider AGAACGAGGGCACGCTGAGTTGATAGGAGAGTAG, for which the PBM binding z-score worked out at 2.04. As for TCTGCTAGGTCAGTTGGTCAGCTGACGAGCTGCC, the PBM binding z-score is -0.0967. For the sequence ATCGAAAGGACGTGAGGTGAGTATACAGAAAGGC, the PBM binding z-score is -0.301. The sequence TTACCACGGTGAGCTGAGGTCGTTGATCCAACTC gave a PBM binding z-score of 1.57. Turning to AGTCAAAGTTCATCTATGTAACGTAAGATATGCT, the PBM binding z-score came to 4.75.

As for TCGAGTAGGTTACCAATGGAGCATTCAGCTTTCT, the PBM binding z-score is -0.303.

Take ATCGAAAGGACGACGAGGTGAGTATACACCGTTT: the PBM binding z-score was determined as 0.0992. Then GCTAGCAGGACATTTGGGTCACTCAATGACGGGC, with 0.429; and ATATGTAGGTTACATCCAGGTCATTCAGGCTATG, with 4.11; and ATCTCTAGGTAGCAAGTTCAGTGAAAGAGAGGAC, with 1.35. Regarding GATACAGGGCCAAGGCCAGAGTACGCGTATTGAT, the PBM binding z-score was -0.59.

For the sequence GGAACGAGGGCATTCGAGGTGATAGCATGGCGAT, the PBM binding z-score worked out at 2.4. Take TGTCACAGTTCAAAGGTAACGTAAGTATCCACAC: the PBM binding z-score was found to be 3.28.
